Test results from ChEMBL document CHEMBL4888484, “Replenishing the malaria drug discovery pipeline: Screening and hit evaluation of the MMV Hit Generation Library 1 (HGL1) against asexual blood stage Plasmodium falciparum ,using a nano luciferase reporter read-out” (2022).
Among all 4,800 compounds or so, about 420 (8.8%) showed an effect of 50% or more. The full list was thinned out, with strong results kept by preference.

What follows are compounds tested on Plasmodium falciparum (assay: Confirmatory screen in NF54 nanoGlo assay, in single point, at 2uM, 72h). Conditions: timepoint 72 hour.
Format: functional, Erythrocyte

Point of comparison: `CC1(C)CCC(Nc2ccc(C(N)=O)nn2)CC1`, “% Inhibition” value 70%. Against it:
- O=C(NC(c1ccccc1)c1ccccc1)C1=COCCO1 — lower, -9%
- CCOC(=O)c1nc(-c2cccnc2)cs1 — lower, -12%
- N#C[C@@H](C(=O)NCc1cccnc1)c1nc(-c2ccccc2)cs1 — lower, -1%
- Cc1cc(C(=O)N[C@@H](C)c2nc(-c3cccnc3)cs2)cc(O)n1 — lower, 53%
- C#CCN1C(=O)N[C@@](CC)(C(C)C)C1=O — lower, 10%
- Cc1oc(=S)n2c1C[C@@H](c1ccccc1)N(Cc1ccccc1)C2 — lower, -15%
- CCc1ccc(NC(=O)[C@@H]2CCn3c(C(=O)c4ccccc4)ccc32)cc1 — lower, 1%
- Cn1cc(C(=O)NCC2CCN(S(=O)(=O)c3cccs3)CC2)cn1 — lower, -2%
- CCc1ccc(NC(=O)[C@H](C)N2CCC(NS(=O)(=O)c3cccs3)CC2)cc1 — the same, 70%
- CN(Cc1ccc(F)c(F)c1)S(=O)(=O)C[C@H]1CCN(C(=O)OCc2ccccc2)C1 — lower, -10%
- Cc1cc(C)n(-c2ccc(CN3C(=O)NC4(CCCC4)C3=O)cc2)n1 — lower, -4%
- O=C1CN(C(=O)Cc2c(F)cccc2Cl)C2(CCCC2)CN1 — lower, -11%
- Cc1nccc(NC(=O)C2CCC(F)(F)CC2)c1Cl — lower, -4%
- Cc1c(NC(=O)CC(C)(C)CC(=O)N2CCN(c3ccccc3F)CC2)c(=O)n(-c2ccccc2)n1C — lower, 2%
- O=C(COc1ccccc1)Nc1ccc2c(c1)C(O)=Nc1cccnc1O2 — lower, 58%
- CC(C)(C)CC(=O)Nc1ccc2c(c1)C(N1CCCCC1)=Nc1ccccc1O2 — lower, -13%
- CC1(C)Oc2ccc(NC(=O)COc3ccccc3)cc2NC1=O — lower, 11%
- Cc1ccc([C@H]2C=NN(c3ccc(Br)cc3)C2=O)cc1 — lower, 20%
- Cc1onc(N)c1S(=O)(=O)Nc1ccncc1 — lower, -7%
- Cc1ccc(C)c(S(=O)(=O)NCCNc2ccc(Nc3ccncc3)nn2)c1 — lower, 28%
- CCC(=O)N1CCN(c2cc(Nc3ccc(C)cc3)nc(C)n2)CC1 — lower, -1%
- Cc1ccccc1S(=O)(=O)NCc1nnc(C(=O)Nc2ccc(F)cc2F)s1 — lower, -5%
- CCC(=O)Nc1nc2c(OC)cc(NS(=O)(=O)c3c(C)noc3C)cc2s1 — lower, -4%
- CCNc1nc(C)cc(Nc2ccc(NC(=O)c3cc(C)ccc3C)cc2)n1 — higher, 98%
- O=C(Nc1ccc(N2CCOCC2)cc1)Nc1ccc(F)cc1F — lower, 1%
- CCNc1nc(C)cc(Nc2ccc(NS(=O)(=O)c3c(C)noc3C)cc2)n1 — higher, 92%
- CC(C)c1ccc(-c2nn3c(C4CCN(S(C)(=O)=O)CC4)nnc3s2)cc1 — lower, -20%
- C[C@H](C#N)CNc1ncc(Br)cn1 — lower, 1%
- CN(c1ccc(Cl)cn1)S(=O)(=O)c1ccc2ncccc2c1 — lower, -22%
- C[C@H]1CN(Cc2cc3c(cc2Br)OCO3)CCN1S(C)(=O)=O — lower, -2%
- Brc1ccc(NCc2[nH]nnc2-c2ccccc2)cc1 — lower, 2%
- O=S(=O)(c1ccccc1Br)N1CC[C@H]1c1ccccc1 — lower, -6%
- CN(c1ncc(S(=O)(=O)c2ccccc2)c(N)n1)C1CCCCC1 — lower, -9%
- Cn1ccnc1CN1CCC[C@@](O)(CNS(=O)(=O)c2cccs2)CC1 — lower, -10%
- CC(C)(C)c1ccnc(N[C@H]2CO[C@H]3[C@@H]2OC[C@@H]3NC(=O)NCc2ccccc2)n1 — lower, 18%
- Cc1nn(CCC(=O)NC2CCCC2)cc1Br — lower, -10%
- CN(C)c1ccc(C(=O)N[C@@]2(C)CCS(=O)(=O)C2)cc1 — lower, -6%
- Cc1cnn(Cc2cc(C(=O)N(C)Cc3nc4ccccc4n3C)no2)c1 — lower, -6%
- O=C(Nc1cccc2cccnc12)N1CCOCC1CC(O)c1cccs1 (centres undefined) — lower, 0%
- Cc1nnc(O)c(CNC(=O)COC2CCCC(C)C2)c1C (centres undefined) — lower, -7%
- c1ccc(-c2nc(C[n+]3ccc4c(c3)CCCC4)cs2)cc1 — lower, 57%
- Cc1ncccc1C(=O)NCCc1csc(-c2ccccc2)n1 — lower, -11%
- Cc1cc(C)cc(NC(=O)CCn2c(=O)cc(C(F)(F)F)c3cn(C(C)C)nc32)c1 — lower, -14%
- CCn1cnc2c(N3CCC[C@H](c4ccncc4)C3)ncnc21 — lower, 68%
- Brc1cncnc1N1CCC[C@H](c2nnn[nH]2)C1 — lower, -15%
- CCn1c(=O)c(N2CCC[C@H](C(=O)NCc3ccccc3OC)C2)nc2cccnc21 — lower, -7%
- CC(C)(C)NC(=O)N[C@H]1COc2c1ccc(Cl)c2Cl — lower, -3%
- Cc1ccc(C(=O)Nc2ccc(N3CCN(c4c(F)c(F)c(F)c(F)c4F)CC3)cc2)c(Cl)c1 — lower, 10%
- O=C(O)c1cc(N2CCC(Cc3ccccc3)CC2)ccc1NC(=O)C1CCC1 — lower, -14%
- NC(=O)c1ccccc1NC(=O)C1CCN(c2cc(C3CC3)ncn2)CC1 — lower, 53%
- O=C(Nc1nc2ccccc2[nH]1)C1CCN(c2cc3c(nn2)CCC3)CC1 — lower, 5%
- Cc1cn([C@H]2C[C@@H](OC(=O)c3ccccc3)[C@@H](CO)O2)c(=O)[nH]c1=O — lower, -6%
- CC(C)NC(=O)[C@H](C)N(C)Cc1nccn1CC(F)(F)F — lower, -1%
- CCC(CC)c1ccc([C@H]2N(C(=O)c3ccc(C)cc3)CCN2S(=O)(=O)c2ccccc2)cc1 — lower, -2%
- O=S1(=O)CCN(C2CCN(Cc3c(F)cccc3F)CC2)CC1 — lower, 4%
- CN1C2(c3ccccc3)C3C(=O)N(c4ccccc4)C(=O)C3C1(c1ccccc1)C1C(=O)N(c3ccccc3)C(=O)C12 (centres undefined) — lower, 2%
- COc1cccc(N2C(=O)C[C@]3(CC3(c3ccccc3)c3ccccc3)C2=O)c1 — lower, 39%
- Cc1ccc(N2C(=O)C[C@]3(CC3(c3ccccc3)c3ccccc3)C2=O)cc1 — lower, 66%
- O=S(=O)(Cc1ccno1)NCCc1ccccc1OC(F)F — lower, 2%
- Cc1ccc(C(=O)Nc2noc(-c3ccc(C)cc3)c2-c2ccccc2Cl)cc1 — lower, -11%
- c1cc(-c2cn3c(COc4ccc5c(c4)OCO5)nnc3s2)ccn1 — lower, 3%
- CC1CCN(C[C@H]2CCCCCN2C(=O)NCCc2ccccc2)CC1 — lower, 34%
- O=C(Cc1cc(F)c(F)cc1F)N1CCOC[C@H]1c1ncon1 — lower, -3%
